Assay results published in PubChem BioAssay (EPA / NIEHS).
Results filed as inconclusive are left out. Activity calls are given as the source filed them. Rule for the calls, unless noted: active = hit-call score of the fitted dose curve at least 0.9, where 1 is the maximum; inactive = score below 0.9.

What was measured:
[1] = ATG_M_32_TRANS: Attagene TRANS-FACTORIAL HepG2 Assay for M32 Transcription Factor (Internal Marker) (AID 2282984; active = hit-call score of the fitted dose curve at least 0.9, where 1 is the maximum;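 note: transcript level of a background control reporter unit measured by RT-PCR and capillary electrophoresis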); details: HepG2 Attagene TRANS M32 internal marker reporter
How it was run: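 After 24 h dosing of transfected HepG2 cells, total RNA was reverse-transcribed, reporter sequences PCR-amplified, 6-FAM labelled by primer extension and HpaI-digested before capillary electrophoresis. Signal increase over DMSO was fitted.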

[2] = biological target: Nuclear receptor subfamily 4 group A member 2 (Homo sapiens) (UniProt P43354); assay: ATG_NURR1_TRANS: Attagene TRANS-FACTORIAL HepG2 Assay for human Nuclear Receptor Related Protein 1 (NURR1) (AID 2282985; active = hit-call score of the fitted dose curve at least 0.9, where 1 is the maximum); details: HepG2 Attagene TRANS reporter, mRNA readout
How it was run: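 Chimeric NR-Gal4 fusion activity measured in HepG2 after 24 h treatment. Reporter transcripts detected by RT-PCR and capillary electrophoresis fluorescence; positive-direction curve fitting against DMSO.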

[3] = biological target: Nuclear respiratory factor 1 (Homo sapiens) (UniProt Q16656); assay: ATG_NRF1_CIS: Attagene CIS-FACTORIAL HepG2 Assay for human Nuclear Respiratory Factor 1 (NRF1) Orphan Gene (AID 2282987); details: HepG2 NRF1 cis-element reporter, Attagene multiplex; actives raise or lower the signal
How it was run: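 Measured: fluorescent reporter-specific RT-PCR products from transfected HepG2 cells, separated by capillary electrophoresis. Exposure lasted 24 h. Analysis used bidirectional curve fitting with DMSO as negative control.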

[4] = ATG_NFI_CIS: Attagene CIS-FACTORIAL HepG2 Assay for human Nuclear Factor I (NFI) (AID 2282989); details: HepG2 cis-regulatory reporter, NFI response element transcription; actives raise or lower the signal
How it was run: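 Reporter transcripts were measured by RT-PCR with fluorescent primer extension and capillary electrophoresis 24 h post-treatment. HepG2 cells carried transiently transfected cis-regulated reporter constructs reporting endogenous factor activity; gain or loss fitted against DMSO baseline.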

[5] = biological target: Myc proto-oncogene protein (Homo sapiens) (UniProt P01106); assay: ATG_Myc_CIS: Attagene CIS-FACTORIAL HepG2 Assay for human Myelocytomatosis (Myc) Proto-Oncogene Transcription Factor (AID 2282990); details: HepG2, Attagene cis-reporter transcription factor activity; actives raise or lower the signal
How it was run: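 Multiplexed cis-reporter transcription in HepG2 cells after 24 h chemical treatment. Reporter mRNA measured by RT-PCR and capillary electrophoresis fluorescence; activity fitted bidirectionally against DMSO control.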

[6] = ATG_NF_kB_CIS: Attagene CIS-FACTORIAL HepG2 Assay for human Nuclear Factor Kappa B (NF-kB) (AID 2282991); details: HepG2 Attagene cis-factorial NF-kB reporter mRNA; actives raise or lower the signal
How it was run: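 Fluorescence of labelled RT-PCR products separated by capillary electrophoresis gives reporter mRNA levels from transfected HepG2 cells exposed 24 h; values are fitted in both directions relative to DMSO.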

[7] = ATG_NRF2_ARE_CIS: Attagene CIS-FACTORIAL HepG2 Assay for human Nuclear Factor Erythroid 2 Related Factor 2 (NFR2) response to Antioxidant Response Elements (ARE) (AID 2282992); details: HepG2 Attagene ARE/NRF2 reporter, transcription factor activity; actives raise or lower the signal
How it was run: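 Using transiently transfected HepG2 cells exposed for 24 h, reporter mRNA levels were determined by RT-PCR with fluorescent primer extension and capillary electrophoresis, analysed for gain or loss of signal against DMSO.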

[8] = ATG_Oct_MLP_CIS: Attagene CIS-FACTORIAL HepG2 Assay for human Octamer-Binding Transcription Factor (Oct) (AID 2282993); details: HepG2 Attagene cis-factorial Oct reporter, mRNA; actives raise or lower the signal
How it was run: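 Readout is reporter transcript level from RT-PCR with fluorescent primer extension and capillary electrophoresis, fitted in both directions against DMSO. Transfected HepG2 reporter units report endogenous factor activity after 24 h dosing.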

[9] = biological target: Cellular tumor antigen p53 (Homo sapiens) (UniProt P04637); assay: ATG_p53_CIS: Attagene CIS-FACTORIAL HepG2 Assay for human p53 Transcription Factor (AID 2282994); details: HepG2 p53 cis-element reporter, Attagene mRNA; actives raise or lower the signal
How it was run: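 In HepG2 cells, reporter transcription units under cis-regulatory promoters were transiently introduced. Following 24 h treatment, RNA was processed to labelled, digested cDNA fragments read by capillary electrophoresis; fitting was bidirectional versus DMSO.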

[10] = biological target: human Peroxisome Proliferator-activated Receptor alpha (PPARa), PPARA (gene 5465) (UniProt Q07869); assay: ATG_PPARa_TRANS: Attagene TRANS-FACTORIAL HepG2 Assay for human Peroxisome Proliferator-activated Receptor alpha (PPARa) (AID 2283001; active = hit-call score of the fitted dose curve at least 0.9, where 1 is the maximum)
How it was run: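 Cells (HepG2) are transfected with multiple reporter transcription units, exposed to chemical for 24 h, then total RNA is reverse-transcribed and amplified. Labelled products are quantified by capillary electrophoresis; induction is referenced to DMSO.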

[11] = biological target: human Retinoic Acid Receptor beta (RARb), RARB (gene 5915) (UniProt P10826); assay: ATG_RARb_TRANS: Attagene TRANS-FACTORIAL HepG2 Assay for human Retinoic Acid Receptor beta (AID 2283004; active = hit-call score of the fitted dose curve at least 0.9, where 1 is the maximum)
How it was run: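 Readout is reporter mRNA induction: RNA reverse-transcribed, PCR-amplified, FAM-labelled, HpaI-cut and resolved by capillary electrophoresis. Transiently transfected HepG2 cells carrying exogenous NR–Gal4 chimeras were dosed for 24 h; activity fitted upward relative to DMSO.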

[12] = biological target: human Peroxisome Proliferator-activated Receptor delta (PPARd), PPARD (gene 5467) (UniProt Q03181); assay: ATG_PPARd_TRANS: Attagene TRANS-FACTORIAL HepG2 Assay for human Peroxisome Proliferator-activated Receptor delta (PPARd) (AID 2283002; active = hit-call score of the fitted dose curve at least 0.9, where 1 is the maximum)
How it was run: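 Multiplexed trans-activation format: HepG2 liver cells expressing exogenous NR-Gal4 chimeras and GAL4-UAS reporters were exposed for 24 h. Reporter mRNA was detected by RT-PCR with capillary electrophoresis fluorescence; activity fitted as gain of signal relative to DMSO.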

[13] = biological target: Transcriptional activator Myb (Homo sapiens) (UniProt P10242); assay: ATG_Myb_CIS: Attagene CIS-FACTORIAL HepG2 Assay for human Myeloblastosis (Myb) Proto-Oncogene Transcription Factor (AID 2282986); details: HepG2 Attagene CIS-FACTORIAL Myb reporter transcription; actives raise or lower the signal
How it was run: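 After 24 h of compound dosing, total RNA from transfected HepG2 cells is reverse-transcribed and the reporter sequences amplified, labeled and separated by capillary electrophoresis. Values come from bidirectional fitting against DMSO.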

[14] = BSK_3C_TissueFactor: BioMAP Diversity Plus: 3C Assay for Tissue Factor Biomarker Activity (AID 2282997); details: BioMAP 3C HUVEC, tissue factor biomarker readout; actives raise or lower the signal
How it was run: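 HUVEC, 3C system, 24 h post-dose; Tissue Factor by ELISA; bidirectional fit vs DMSO baseline.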

[15] = BSK_3C_uPAR: BioMAP Diversity Plus: 3C Assay for Urokinase-type plasminogen activator receptor (uPAR) Biomarker Activity (AID 2282998); details: BioMAP 3C HUVEC, uPAR biomarker ELISA; actives raise or lower the signal
How it was run: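 Cell-surface uPAR on HUVEC (3C system) read by ELISA at 24 h post-treatment, with DMSO as baseline and fitting in both directions. Parallel cultures stained with SRB to flag overt cytotoxicity.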

[16] = BSK_3C_VCAM1: BioMAP Diversity Plus: 3C Assay for Vascular cell adhesion molecule 1 (VCAM1) Biomarker Activity (AID 2282999); details: BioMAP 3C HUVEC, VCAM1 ELISA, cytokine-stimulated; actives raise or lower the signal
How it was run: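 Vascular primary endothelium (human umbilical vein) was exposed to chemicals and assayed 24 h later. VCAM-1 levels came from ELISA, with DMSO serving as baseline for bidirectional fitting.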

[17] = read-out: Intercellular Adhesion Molecule 1 (ICAM1), ICAM1 (gene 3383); assay: BSK_3C_ICAM1: BioMAP Diversity Plus: 3C Assay for Intercellular Adhesion Molecule 1 (ICAM1) Biomarker Activity (AID 2283003); details: primary human endothelial cells (HUVEC); actives raise or lower the signal
How it was run: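 ELISA readout of ICAM1 in human umbilical vein endothelial cells in the 3C system, taken 24 h post-dose. Gain or loss of signal versus DMSO was fitted in both directions, with SRB total-protein staining run in parallel.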

Sequence of Myc proto-oncogene protein (Homo sapiens) (P01106 whole entry, looked up): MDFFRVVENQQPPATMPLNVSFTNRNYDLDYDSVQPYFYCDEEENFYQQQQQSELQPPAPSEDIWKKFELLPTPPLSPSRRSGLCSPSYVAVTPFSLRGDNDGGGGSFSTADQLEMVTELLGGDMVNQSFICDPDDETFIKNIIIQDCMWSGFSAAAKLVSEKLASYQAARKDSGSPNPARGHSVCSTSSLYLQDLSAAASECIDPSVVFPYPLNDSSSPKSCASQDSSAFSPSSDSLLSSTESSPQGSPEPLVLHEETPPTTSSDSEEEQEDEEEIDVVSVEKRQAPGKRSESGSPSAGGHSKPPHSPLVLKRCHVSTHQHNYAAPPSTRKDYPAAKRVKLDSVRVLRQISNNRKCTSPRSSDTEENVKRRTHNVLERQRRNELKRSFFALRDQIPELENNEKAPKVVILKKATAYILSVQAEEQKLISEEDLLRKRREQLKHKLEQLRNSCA
Sequence of Cellular tumor antigen p53 (Homo sapiens) (P04637 whole entry, looked up, the tested form may be a part): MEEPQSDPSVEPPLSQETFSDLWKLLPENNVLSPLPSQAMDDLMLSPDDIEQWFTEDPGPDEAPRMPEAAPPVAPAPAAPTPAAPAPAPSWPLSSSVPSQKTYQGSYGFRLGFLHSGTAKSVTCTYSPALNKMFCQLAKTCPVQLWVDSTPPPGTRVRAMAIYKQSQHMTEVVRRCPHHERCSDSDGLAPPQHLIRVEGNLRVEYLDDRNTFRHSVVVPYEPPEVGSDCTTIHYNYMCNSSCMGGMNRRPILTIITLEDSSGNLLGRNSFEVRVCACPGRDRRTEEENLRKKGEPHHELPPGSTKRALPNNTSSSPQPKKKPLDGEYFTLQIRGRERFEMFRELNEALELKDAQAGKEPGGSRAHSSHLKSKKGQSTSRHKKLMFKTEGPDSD
Sequence of Nuclear respiratory factor 1 (Homo sapiens) (Q16656 whole entry, looked up): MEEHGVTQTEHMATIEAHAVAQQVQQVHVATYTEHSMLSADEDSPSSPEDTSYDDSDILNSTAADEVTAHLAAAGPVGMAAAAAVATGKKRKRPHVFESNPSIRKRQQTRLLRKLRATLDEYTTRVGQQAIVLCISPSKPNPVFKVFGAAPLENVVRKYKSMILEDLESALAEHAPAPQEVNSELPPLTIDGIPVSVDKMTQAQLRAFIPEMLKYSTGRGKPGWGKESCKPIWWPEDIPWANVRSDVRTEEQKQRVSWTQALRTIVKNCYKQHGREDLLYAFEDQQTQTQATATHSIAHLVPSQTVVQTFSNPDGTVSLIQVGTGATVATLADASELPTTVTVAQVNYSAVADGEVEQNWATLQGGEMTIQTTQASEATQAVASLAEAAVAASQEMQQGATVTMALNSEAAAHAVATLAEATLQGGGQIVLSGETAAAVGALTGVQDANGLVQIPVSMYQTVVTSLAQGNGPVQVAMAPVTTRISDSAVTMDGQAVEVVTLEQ
Sequence of Nuclear receptor subfamily 4 group A member 2 (Homo sapiens) (P43354 whole entry, looked up, the tested form may be a part): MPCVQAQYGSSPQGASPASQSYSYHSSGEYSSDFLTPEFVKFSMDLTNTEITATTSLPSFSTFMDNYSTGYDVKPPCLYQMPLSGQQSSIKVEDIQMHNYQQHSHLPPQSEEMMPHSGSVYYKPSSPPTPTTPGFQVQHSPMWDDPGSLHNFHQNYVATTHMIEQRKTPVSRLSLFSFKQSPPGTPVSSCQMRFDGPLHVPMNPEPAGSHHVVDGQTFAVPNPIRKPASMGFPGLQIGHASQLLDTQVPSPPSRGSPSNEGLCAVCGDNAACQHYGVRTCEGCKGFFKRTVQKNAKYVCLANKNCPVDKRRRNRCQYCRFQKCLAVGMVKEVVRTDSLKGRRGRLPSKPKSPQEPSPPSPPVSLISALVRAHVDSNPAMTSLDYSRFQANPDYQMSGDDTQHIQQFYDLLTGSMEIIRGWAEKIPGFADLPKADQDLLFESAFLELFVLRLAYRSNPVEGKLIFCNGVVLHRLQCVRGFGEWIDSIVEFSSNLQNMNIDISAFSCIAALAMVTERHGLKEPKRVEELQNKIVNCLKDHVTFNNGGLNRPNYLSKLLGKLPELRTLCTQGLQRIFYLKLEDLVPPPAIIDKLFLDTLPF
Sequence of Transcriptional activator Myb (Homo sapiens) (P10242 whole entry, looked up): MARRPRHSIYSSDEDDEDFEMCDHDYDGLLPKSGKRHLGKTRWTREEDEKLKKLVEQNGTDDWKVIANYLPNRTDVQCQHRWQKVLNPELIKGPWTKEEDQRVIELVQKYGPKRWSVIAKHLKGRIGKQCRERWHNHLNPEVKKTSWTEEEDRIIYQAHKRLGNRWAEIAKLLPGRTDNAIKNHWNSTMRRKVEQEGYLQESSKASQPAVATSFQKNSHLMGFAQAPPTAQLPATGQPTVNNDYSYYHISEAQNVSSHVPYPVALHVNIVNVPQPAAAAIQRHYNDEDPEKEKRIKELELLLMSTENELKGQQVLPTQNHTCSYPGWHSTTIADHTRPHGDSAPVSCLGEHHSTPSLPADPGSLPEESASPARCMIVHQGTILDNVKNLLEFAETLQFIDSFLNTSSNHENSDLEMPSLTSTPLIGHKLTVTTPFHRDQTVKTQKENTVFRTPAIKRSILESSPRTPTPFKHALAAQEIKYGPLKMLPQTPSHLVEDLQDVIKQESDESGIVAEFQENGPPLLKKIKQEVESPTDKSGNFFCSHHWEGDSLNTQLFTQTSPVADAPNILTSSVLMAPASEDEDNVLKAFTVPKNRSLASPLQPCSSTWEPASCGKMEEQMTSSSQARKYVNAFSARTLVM
Sequence of human Peroxisome Proliferator-activated Receptor alpha (PPARa), PPARA (gene 5465) (Q07869 whole entry, looked up): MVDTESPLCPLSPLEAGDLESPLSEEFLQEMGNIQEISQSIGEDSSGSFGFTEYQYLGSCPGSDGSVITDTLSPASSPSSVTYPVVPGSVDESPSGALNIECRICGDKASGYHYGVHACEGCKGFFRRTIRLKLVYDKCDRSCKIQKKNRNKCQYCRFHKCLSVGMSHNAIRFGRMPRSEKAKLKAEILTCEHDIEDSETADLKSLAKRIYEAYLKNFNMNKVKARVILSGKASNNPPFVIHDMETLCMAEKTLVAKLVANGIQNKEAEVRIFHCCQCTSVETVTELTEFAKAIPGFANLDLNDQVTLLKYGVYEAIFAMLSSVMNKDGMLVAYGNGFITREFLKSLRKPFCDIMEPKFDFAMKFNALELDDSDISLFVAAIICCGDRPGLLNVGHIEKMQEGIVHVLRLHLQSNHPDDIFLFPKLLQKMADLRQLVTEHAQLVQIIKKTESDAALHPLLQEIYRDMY
Sequence of human Retinoic Acid Receptor beta (RARb), RARB (gene 5915) (P10826 whole entry, looked up, the tested form may be a part): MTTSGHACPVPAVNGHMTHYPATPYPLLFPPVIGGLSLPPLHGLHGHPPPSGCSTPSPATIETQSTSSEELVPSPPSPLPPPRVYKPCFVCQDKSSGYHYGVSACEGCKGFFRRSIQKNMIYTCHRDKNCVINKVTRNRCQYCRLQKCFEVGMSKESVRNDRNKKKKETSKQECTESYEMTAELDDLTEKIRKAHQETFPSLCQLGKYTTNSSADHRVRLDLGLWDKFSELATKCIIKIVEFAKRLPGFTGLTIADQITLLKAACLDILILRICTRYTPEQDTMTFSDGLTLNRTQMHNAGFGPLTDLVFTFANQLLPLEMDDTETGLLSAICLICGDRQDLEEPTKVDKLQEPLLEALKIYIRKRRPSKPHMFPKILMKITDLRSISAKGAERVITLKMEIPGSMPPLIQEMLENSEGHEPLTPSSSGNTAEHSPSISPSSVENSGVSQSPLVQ
Sequence of human Peroxisome Proliferator-activated Receptor delta (PPARd), PPARD (gene 5467) (Q03181 whole entry, looked up, the tested form may be a part): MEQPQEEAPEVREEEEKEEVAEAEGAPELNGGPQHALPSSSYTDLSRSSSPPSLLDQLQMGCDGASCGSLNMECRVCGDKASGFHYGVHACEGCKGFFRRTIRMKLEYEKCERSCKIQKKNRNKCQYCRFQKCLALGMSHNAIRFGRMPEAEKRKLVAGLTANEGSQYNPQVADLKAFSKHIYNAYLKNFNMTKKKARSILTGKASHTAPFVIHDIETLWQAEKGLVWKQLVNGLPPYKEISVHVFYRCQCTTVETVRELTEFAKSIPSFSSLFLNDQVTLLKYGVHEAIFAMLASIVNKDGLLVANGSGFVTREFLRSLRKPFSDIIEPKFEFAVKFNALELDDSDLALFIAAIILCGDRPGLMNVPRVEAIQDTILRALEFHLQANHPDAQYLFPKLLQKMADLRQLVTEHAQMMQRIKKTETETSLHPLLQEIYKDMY

Structure (SMILES): O=C/C=C/c1ccccc1
- outcome [1]: inactive
- outcome [2]: inactive
- outcome [3]: inactive
- outcome [4]: inactive
- outcome [5]: inactive
- outcome [6]: inactive
- AC50 [7]: 30.8 µM (active)
- outcome [8]: inactive
- outcome [9]: inactive
- outcome [10]: inactive
- outcome [11]: inactive

Structure (SMILES): Cc1ccccc1C(=O)Nc1cccc(OC(C)C)c1
- outcome [1]: inactive
- outcome [3]: inactive
- outcome [4]: inactive
- outcome [5]: inactive
- outcome [6]: inactive
- AC50 [7]: 57.3 µM (active)
- outcome [8]: inactive
- outcome [9]: inactive
- outcome [12]: inactive

Structure (SMILES): N#CCCO
- outcome [13]: inactive
- outcome [3]: inactive
- outcome [4]: inactive
- outcome [5]: inactive
- outcome [6]: inactive
- outcome [7]: inactive
- outcome [8]: inactive
- outcome [9]: inactive
- outcome [10]: inactive

Structure (SMILES): Fc1ccc(C2(Cn3cncn3)OC2c2ccccc2Cl)cc1 (centres undefined)
- outcome [2]: inactive
- outcome [13]: inactive
- outcome [3]: inactive
- outcome [4]: inactive
- outcome [5]: inactive
- outcome [6]: inactive
- AC50 [7]: 44.7 µM (active)
- outcome [8]: inactive

Structure (SMILES): C=C(C)C#N
- outcome [13]: inactive
- outcome [3]: inactive
- outcome [4]: inactive
- outcome [7]: inactive
- outcome [8]: inactive
- outcome [9]: inactive
- outcome [11]: inactive

Structure (SMILES): O=C(c1ccccc1)C(Cl)Cl
- outcome [1]: inactive
- outcome [2]: inactive
- AC50 [3]: 24.8 µM (active)
- AC50 [4]: 25.1 µM (active)
- outcome [5]: inactive
- AC50 [6]: 25.9 µM (active)
- outcome [7]: inactive
- AC50 [8]: 25.3 µM (active)
- outcome [9]: inactive
- outcome [10]: inactive

Structure (SMILES): CCCCP(CCCC)CCCC
- outcome [13]: inactive
- outcome [3]: inactive
- outcome [4]: inactive
- outcome [5]: inactive
- outcome [6]: inactive
- outcome [7]: inactive
- outcome [8]: inactive
- outcome [9]: inactive

Structure (SMILES): C1CCC(NC2CCCCC2)CC1
- outcome [13]: inactive
- outcome [3]: inactive
- outcome [4]: inactive
- outcome [5]: inactive
- outcome [7]: inactive
- outcome [8]: inactive
- outcome [9]: inactive
- outcome [10]: inactive
- outcome [11]: inactive

Structure (SMILES): COC(=O)c1sccc1S(=O)(=O)NC(=O)Nc1nc(C)nc(OC)n1
- outcome [2]: inactive
- outcome [13]: inactive
- outcome [3]: inactive
- outcome [4]: inactive
- outcome [5]: inactive
- outcome [6]: inactive
- outcome [7]: inactive
- outcome [8]: inactive
- outcome [9]: inactive
- outcome [14]: inactive
- outcome [15]: inactive
- outcome [16]: inactive
- outcome [17]: inactive
